# DT40 TDP1 CPT: DT40-hTDP1 cell growth loss with CPT; chicken DT40 Tdp1-/-;hTDP1 cells + 20 nM CPT, ATP luminescence, 48 h; Potency, µM (top dose mostly 46.2 µM), inactives show top-dose activity change, negative = growth inhibition, actives largely listed as inhibitors; AID 686979; actives 12% (n = 420,000); further: on the % scale 0 is the no-effect control and ±100 the full control effect; nearly all actives have a fitted effect of over 55% in size
#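 Chicken DT40 Tdp1-/- cells stably complemented with human TDP1 were seeded at 400 cells/well in medium containing 20 nM camptothecin, exposed to pin-transferred compounds, and grown at 37 °C for at least 48 hr. Viability was read as ATP luminescence.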
# TDP1 cell noCPT: qHTS for Inhibitors of human tyrosyl-DNA phosphodiesterase 1 (TDP1): qHTS in cells in absence of CPT; DT40 Tdp1-/- hTDP1 cells, no CPT, ATP luminescence, 48 h; Potency, µM (titrated, usually from 46.2 µM), inactives show top-dose activity change, negative = growth inhibition, hits mostly inhibitors; actives 15% (n = 420,000); further: on the % scale 0 is the no-effect control and ±100 the full control effect; nearly all actives have a fitted effect of over 55% in size
#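 Cells were dispensed at 400 per well, compounds added by pin tool, plates incubated ≥48 hr at 37 °C, then CellTiter-Glo added for 30 min at room temperature before luminescence reading. Line: DT40 Tdp1-/- complemented with hTDP1; camptothecin omitted.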
# TGFb SMAD3 inh: TGF-b pathway inhibition. HepG2 CAGA-GFP TGF-b/SMAD3 reporter, GFP fluorescence, 18 h; TGF-beta stimulated, 500 pg/mL final. Potency, µM (titrated, usually from 46.1 µM), for the others: top-dose activity, negative = inhibition, hits mostly inhibitors. actives 1.2% (n = 410,000); further: on the % scale 0 is the no-effect control and ±100 the full control effect; nearly all actives have a fitted effect of over 65% in size
#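 Inhibition of TGF-beta-driven CAGA-GFP reporter expression in HEPG2 cells is measured by cellular GFP fluorescence after 18 h stimulation with 500 pg/mL recombinant TGF-beta in 1% FBS medium at 37 degrees C.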
# S2 tox: cell viability loss in ATXN counter-screen. S2 cells (HEK-293 line with an ATXN2-luciferase reporter) viability, CellTiter-Fluor protease fluorescence, 24 h. Potency, µM (doses to about 56.7 µM), hits mostly cytotoxic. AID 651635. actives 0.49% (n = 400,000); further: nearly all actives have a fitted effect of over 40% in size
# ATXN2 expr inh: reduces ATXN2 reporter expression in HEK-293 cells | HEK-293 ATXN2-luciferase reporter, luminescence, 24 h | Potency, µM (titrated, usually from 57 µM), for inactives: at the top dose activity change, negative = inhibition, hits mostly inhibitors | actives 0.72% (n = 360,000); further: on the % scale 0 is the no-effect control and ±100 the full control effect; nearly all actives have a fitted effect of over 55% in size
#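 qHTS (up to 57 uM final) was run with 24 h compound exposure of reporter cells at 37 °C. Each well was multiplexed: SteadyGlo luminescence measured ATXN2-luciferase expression after a fluorogenic Gly-Phe-AFC viability readout (25 uM final).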
# HepG2 tox: counter-screen for TGF-b inhibitors: cytotoxicity in HepG2 cells. HepG2 CAGA-GFP viability, ATP luminescence, 18 h. Potency, µM (top dose mostly 46.1 µM), inactives show at the top dose activity change, negative = cytotoxicity, usual class: cytotoxic. actives 0.76% (n = 410,000). AID 588856
#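 CellTiter-Glo luminescence gave cytotoxicity after 18 hours at 37 degrees C. The cells were HepG2 CAGA-GFP in 1% FBS DMEM, stimulated with 500 pg/mL TGF-beta after compound addition. %Activity was normalised to no-cell wells (complete cell-killing) and DMSO (no toxicity), and curves were fitted and classified.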
# * hit, by the source's call; i = inactive; ? = inconclusive; . = not tested or not shown; [ ] = remark or other dose. Only some compounds are listed: those with a hit (about 17% of all), similar ones and a draw of the others. The call rests on the fitted dose curve; in most records, active means well fitted curve in the direction sought with a large enough effect; inconclusive means small, poorly fitted or top-dose-only effect, or another doubt; inactive means no such curve, though single readings can be large; an effect the other way counts as inactive or inconclusive. Potency means the concentration at half of the fitted maximal effect.
SMILES,DT40 TDP1 CPT,TDP1 cell noCPT,TGFb SMAD3 inh,S2 tox,ATXN2 expr inh,HepG2 tox
COc1cc(C(=O)NCCOc2ccccc2)cc(OC)c1OC,27%,-8%,9%,i,8%,-18%
Cc1ccc(-c2onc(C)c2C)cc1S(=O)(=O)N1c2ccccc2CC1C (stereo not drawn),?,16µM*,?,i,-17%,-6%
O=C(O)Cc1c(-c2ccccc2Cl)c2cc(Br)ccc2[nH]c1=O,?,-12%,-13%,i,.,-11%
O=C(O)CNC(=O)/C(=C\c1cccc([N+](=O)[O-])c1)NC(=O)c1ccco1,7%,9%,-22%,i,21%,-13%
CCCCOc1ccc(C(=O)NCC(=O)NC2CCC(C)CC2)cc1 (stereo not drawn),3%,-13%,-4%,i,6%,15%
O=C(Nc1ccc(F)cc1F)C1CCCN(c2ncnc3c2nc2n3CCCCC2)C1 (stereo not drawn),13µM*,15µM*,-13%,i,4%,-17%
O=C(Nc1ccc(Nc2ccccc2)cc1)c1ccc(Cl)cc1[N+](=O)[O-],5.8µM*,16µM*,-17%,i,.,2%
COc1ccc(CNc2ccc(Br)cc2)cc1,?,4%,-16%,i,-3%,-92%
Cc1nn(-c2ccccc2)c(N2CCCC2)c1/C=N/NC(=S)Nc1ccccc1F,13µM*,?,0%,i,31%,-42%
CCOC(=O)c1[nH]c(C)c(C(=O)Nc2ccc(C)c(Cl)c2)c1C,16µM*,?,5%,?,0%,-32%
COCCNc1nc(-c2ccc(N(C)C)cc2)nc2ccccc12,?,21µM*,.,.,.,.
CC(NC(=O)c1ccc2c(=O)n3c(nc2c1)CCC3)c1ccc(S(N)(=O)=O)cc1 (stereo not drawn),13%,11%,19%,i,5%,1%
CN1CC2(Cc3cc([N+](=O)[O-])ccc31)C(=O)OC(C)(C)OC2=O,-7%,-22%,-6%,.,.,1%
CC(C)OC(=O)CC(=O)CSc1nc(-c2ccc(F)cc2)cc(-c2ccccc2)c1C#N,-18%,?,-1%,i,-4%,-4%
CC(NS(=O)(=O)c1ccc(Br)cc1)C(c1cccs1)N1CCOCC1 (stereo not drawn),18µM*,?,0%,i,3%,-1%
COc1ccc(OC)c(CNC(=O)c2cnc3c(C)cccn3c2=O)c1,4%,4%,8%,i,0%,3%
NC(=O)C1CCN(C(=O)CNC(=O)c2ccc(F)cc2)CC1,-4%,0%,-18%,i,2%,-4%
CCCCn1nnnc1C(c1cc2ccccc2o1)N1CCCCC1 (stereo not drawn),?,?,.,?,-12%,.
CCOC(=O)CSC1=C(C#N)C(c2ccccc2)C(C(C)=O)=C(C)N1 (stereo not drawn),-25%,-10%,-9%,i,0%,-3%
O=[N+]([O-])c1ccc(-c2ccc(/C=N/Nc3nc(NCc4ccccc4)nc(N4CCOCC4)n3)o2)cc1,9.2µM*,16µM*,-26%,i,-15%,-55%
Cc1nn(Cc2ccccc2)c(C)c1NC(=O)CSc1nc(C2CC2)nc2c1cnn2-c1ccccc1,16µM*,16µM*,3%,i,-17%,9%
COc1ccc(S(=O)(=O)NC(C)C)cc1C(=O)N1CCOCC1,2%,7%,3%,i,-19%,-16%
CSc1nc(C)cc(Nc2cccc(C(=O)O)c2)n1,6%,-4%,12%,i,3%,0%
NS(=O)(=O)c1ccc(CCNC(=O)CSCC(=O)Nc2ccc(Cl)cc2)cc1,-11%,3%,-6%,i,1%,-7%
CCOC(=O)c1c(C)n(-c2ccc(OC)cc2)c2ccc(OC(=O)COc3ccccc3)cc12,?,21µM*,?,.,.,-30%
SMILES,DT40 TDP1 CPT,TDP1 cell noCPT,TGFb SMAD3 inh,S2 tox,ATXN2 expr inh,HepG2 tox
CC(C)Oc1ccc(CNC(=O)CC(c2ccccc2)c2cc(Cl)ccc2O)cc1 (stereo not drawn),?,?,?,?,?,16µM*
O=C(NNC(=O)c1ccncc1)NC1CCCCC1,-13%,0%,-2%,i,-15%,-12%
O=c1[nH]nc(-c2ccc(OCc3ccc(Cl)cc3Cl)cc2)o1,-4%,21%,0%,i,-6%,-2%
O=C(CC1CCCC1)NCCS(=O)(=O)N1CCN(c2ccccc2F)CC1,?,?,-8%,i,-8%,-4%
COc1ccc(-c2csc(C(O)c3ccc(F)c(F)c3)n2)cn1 (stereo not drawn),-3%,-24%,5%,i,16%,-13%
CCOc1ccc(-n2c(SCc3ccc(C#N)cc3)nnc2-c2cccnc2)cc1,3%,-19%,-6%,i,-19%,-16%
CCOC(=O)c1sc(NC(=O)c2c(C)nn(Cc3ccccc3)c2C)cc1C,16µM*,?,?,?,4%,-36%
Cc1ccc(N2CCN(C(=O)c3nn(C)c4c3CSc3ccccc3-4)CC2C)cc1 (stereo not drawn),23µM*,?,?,.,.,-37%
COc1ccc(C(c2nnnn2Cc2ccccc2)N2CCN(c3nc4ccccc4s3)CC2)cc1OC (stereo not drawn),?,18µM*,-3%,i,-9%,-3%
O=C(c1cnc(N2CCCCC2)c2ccccc12)N1CCN(c2ccc(F)cc2)CC1,23µM*,16µM*,?,.,.,-26%
Cc1cccc2cc(/C=C/C(=O)c3ccco3)c(Cl)nc12,4.6µM*,8.2µM*,-33%,i,10%,-178%
COC1(C)CC2C(CC1OC(=O)c1cc([N+](=O)[O-])cc([N+](=O)[O-])c1)C2(C)C (stereo not drawn),20%,-1%,0%,i,-17%,-21%
Cc1ccc(C)c(N(CC(=O)NC2CCCC2)C(=O)CCC(=O)Nc2nccs2)c1,-8%,-25%,-4%,i,2%,10%

# Screening results: PubChem, National Center for Advancing Translational Sciences (NCATS)
